This is a sample that favours compounds with a hit; in the whole collection about 10% have one here.
G9a block: blocks human histone lysine methyltransferase G9a | Potency, µM (series often up to 102 µM), for the others: at the highest dose activity, negative = inhibition, actives largely listed as inhibitors | actives 8.8% (n = 350,000) | AID 504332 | G9a H3K9 monomethylation, AlphaScreen, 2 h; further: potency means the concentration at half of the fitted maximal effect; on the % scale 0 is the no-effect control and ±100 the full control effect; nearly all actives have a fitted effect of over 75% in size
Target sequence (Q96KQ7 913-1193 limits assumed): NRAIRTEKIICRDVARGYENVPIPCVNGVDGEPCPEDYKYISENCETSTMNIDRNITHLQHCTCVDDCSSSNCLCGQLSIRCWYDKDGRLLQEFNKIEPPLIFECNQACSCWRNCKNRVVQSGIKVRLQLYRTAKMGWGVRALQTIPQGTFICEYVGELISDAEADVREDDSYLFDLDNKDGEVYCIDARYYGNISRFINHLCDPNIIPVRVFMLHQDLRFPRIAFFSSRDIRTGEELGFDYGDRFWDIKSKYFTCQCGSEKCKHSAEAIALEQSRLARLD
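Methyltransferase reactions run at room temperature for 2 h (20 nM enzyme, 500 nM biotin-H3K9 peptide, 20 uM SAM) after a 15 min compound preincubation; product detected by AlphaScreen beads and anti-H3K9me1 antibody.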
BAZ2B inh: inhibitors of human BAZ2B bromodomain; actives 4.4% (n = 360,000); AID 504333; Potency, µM (doses to about 114 µM), inactives show top-dose activity change, negative = inhibition, most hits filed as inhibitors; Q9UIF8; AlphaScreen BAZ2B-H3K14Ac peptide displacement; further: potency means the concentration at half of the fitted maximal effect; on the % scale 0 is the no-effect control and ±100 the full control effect; nearly all actives have a fitted effect of over 60% in size
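Complex of BAZ2B and biotin-H3K14Ac (50 nM apiece) forms over 30 min at RT, then faces library compounds up to 110 uM for another 30 min; AlphaScreen beads added, 20 min dark incubation, luminescence read.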
CtBP-E1A inh: CtBP/E1A binding inhibition. AID 651724. actives 0.49% (n = 340,000). AlphaScreen GST-E1A/His-CtBP binding, 1536-well; hits give low values. activity change, % (no concentration beside the values); in the data active means activity change below about -65%; inconclusive means mostly about -30% to -63%; further: on the % scale 0 is the no-effect control and ±100 the full control effect
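Homogeneous bead-based format: GST-tagged E1A captured on glutathione donor beads, His-tagged CtBP on nickel acceptor beads; compounds precede bead addition by 2 h at 37 °C.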
HP1b binding inh: HP1-beta chromodomain-methylated histone interaction inhibition | actives 0.56% (n = 390,000) | P83916 | AlphaScreen HP1-beta / biotin-H3K9me3 peptide binding | Potency, µM (highest dose often 114 µM), for inactives: at the highest dose activity change, negative = inhibition, actives largely listed as inhibitors; further: potency means the concentration at half of the fitted maximal effect; nearly all actives have a fitted effect of over 70% in size
Target sequence (P83916 whole entry, looked up): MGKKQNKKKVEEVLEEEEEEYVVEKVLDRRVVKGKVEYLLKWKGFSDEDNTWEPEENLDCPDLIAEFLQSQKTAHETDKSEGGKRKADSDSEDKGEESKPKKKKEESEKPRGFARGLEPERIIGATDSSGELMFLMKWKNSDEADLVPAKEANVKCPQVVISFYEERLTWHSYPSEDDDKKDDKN
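AlphaScreen: HP1-beta (50 nM) preformed 30 min with biotin-H3(1-18)K9me3 peptide (50 nM) in PBS pH 7.4, 0.01% Tween-20. Compound added for 30 min at RT, then streptavidin donor/nickel chelate acceptor beads (10 ug/mL) for 30 min.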
Six1-Eya2 inh: blocks human Six1 binding to Eya2; actives 0.56% (n = 360,000); AlphaScreen GST-Six1/His-Eya2 binding, biochemical; hits give low values; AID 651725; activity change, % (test concentration not listed); in the data active means activity change below about -65%; inconclusive means mostly about -30% to -63%; further: on the % scale 0 is the no-effect control and ±100 the full control effect
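AlphaScreen luminescence read after one hour at 37 °C in darkness. Pin-transferred compounds met GST-Six1 and His-Eya2 protein (5X stock 250 nM/500 nM) plus glutathione donor and Ni-chelate acceptor beads (5X, 50 ug/mL).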
JMJD2A Tudor inh: blocks the human JMJD2A Tudor domain. actives 4.4% (n = 390,000). AID 504339. Potency, µM (highest dose often 114 µM), inactives show at the highest dose activity change, negative = inhibition, actives largely listed as inhibitors. AlphaScreen JMJD2A-Tudor / H3K4me3 peptide binding; further: potency means the concentration at half of the fitted maximal effect; on the % scale 0 is the no-effect control and ±100 the full control effect; nearly all actives have a fitted effect of over 50% in size
* hit, by the source's call; ? = inconclusive; nt = no result given; [ ] = remark or other dose. Unless noted, the call rests on the fitted dose curve; in most records, active means well fitted inhibition curve with a large enough effect; inconclusive means small, poorly fitted or top-dose-only effect; inactive means no such curve, though single readings can be large or run the other way.

SMILES	G9a block	BAZ2B inh	CtBP-E1A inh	HP1b binding inh	Six1-Eya2 inh	JMJD2A Tudor inh
O=C(c1cc([N+](=O)[O-])ccc1Cl)N1CCN(c2ccccc2)CC1	?	?	-3.3	-17.9%	-6.5	-20.2%
N#CCCN(Cc1ccccc1)C(=O)c1nccnc1C(=O)O	35.5µM*	?	nt	49.9%	5.3	?
COc1ccc(Br)c(C=O)c1OS(=O)(=O)c1ccc(C)cc1	nt	nt	-14.1	nt	-1.5	nt
Cc1ccccc1-c1ccc(C(=O)Nc2cccc(F)c2)o1	10µM*	?	0.1	-1.1%	-1.7	-1.4%
C[C@@H]1O[C@@H](OC[C@H]2O[C@@H](Oc3c(-c4ccc(O)c(O)c4)oc4cc(O)cc(O)c4c3=O)[C@H](O)[C@@H](O)[C@@H]2O)[C@H](O)[C@H](O)[C@H]1O	?	-15.4%	0.0	100.6%	32.0	-13.8%
CC(=O)N(c1ccc2oc(=O)sc2c1)S(=O)(=O)c1cccs1	?	-9.1%	-7.3	27.8%	-8.9	?
COc1ccccc1NC(=O)CN1CCN(CC(=O)Nc2ccc(OC)c(OC)c2)CC1	?	-1.6%	3.6	40.4%	2.5	-16.7%
O=C(O)CNC(=O)c1ccc(OC(F)F)cc1	-14.5%[59 µM]	-6.2%	9.5	43.4%	6.7	-7.6%
CC1=C(C(=O)OCCBr)C(c2cccc3ccccc23)NC(=O)N1 (stereo unspecified)	79.4µM*	-2.5%	4.7	-13.0%	5.8	-11.3%
O=C1CN(C(=O)c2ccc(Br)o2)C(c2ccc(F)cc2)c2cc(Cl)ccc2N1 (stereo unspecified)	?	?	-5.7	-13.3%	-23.7	-23.2%
N#Cc1cccc(NS(=O)(=O)c2ccc3c(c2)CCC(=O)N3)c1	nt	nt	nt	nt	nt	-4.3%
O=C(CNC(=O)C1CCCCC1)Nc1cc(Cl)ccc1Cl	1.0%[59 µM]	2.4%	8.2	24.2%	8.4	-12.0%
COc1cccc(-c2ccc3ncnc(N4CCNCC4)c3c2)c1	22.5%[0.501 µM]	nt	nt	nt	nt	nt
COc1ccc(Nc2nc3ccccc3n3c(N)nnc23)cc1	4.1%[59 µM]	-22.0%	nt	6.8%	nt	-26.7%
COc1ccc(/C=N/NC(=O)c2cccnc2)cc1Cn1nc([N+](=O)[O-])c(Br)c1C	50.1µM*	-23.5%	nt	nt	nt	nt
CCN(CC)C1=N/C(=C\c2ccco2)C(=O)N1c1ccccc1	28.2µM*	?	0.3	0.7%	3.0	-21.2%
Nc1nnc(SCC(=O)Nc2cccc(S(=O)(=O)N3CCOCC3)c2)s1	?	13.0%	0.4	30.0%	2.1	-7.5%
Cc1ccc(-c2nnn(CC(=O)N(Cc3ccc(F)cc3)C(C(=O)NC3CCCC3)c3ccncc3)n2)o1 (stereo unspecified)	?	2.2%	-0.2	25.4%	4.1	-15.4%
CC(C)(C)c1ccc(NNC(=O)C2CCC2)cc1	14.1µM*	-2.2%	7.8	43.5%	3.0	-5.5%
C#CCOc1c(Br)cc(C2C(C(=O)OC)=C(C)NC3=C2C(=O)c2ccccc23)cc1OCC (stereo unspecified)	10µM*	?	nt	?	nt	11.2µM*
Nc1sccc1C(=O)N1CCN(c2ccccc2)CC1	nt	nt	-3.3	nt	-5.0	nt
COc1ccc(/C=N/N=C2\SCC(=O)N2c2c(C)n(C)n(-c3ccccc3)c2=O)cc1OC	8.91µM*	?	-2.3	27.9%	-10.3	-8.6%
O=C(CSc1ccc2ccccc2c1)N1CCN(c2ccc(O)cc2)CC1	15.8µM*	50.1µM*	-10.6	-27.9%	0.7	50.1µM*
COc1cccc(CN2CCNC(=O)C2CC(=O)NCCN2CCCCC2=O)c1 (stereo unspecified)	?	0.7%	-22.9	48.8%	-7.6	5.5%
O=[N+]([O-])c1cc(C(F)(F)F)ccc1NCCCCNS(=O)(=O)c1ccc(Cl)cc1	?	?	18.8	?	-8.0	?
SMILES	G9a block	BAZ2B inh	CtBP-E1A inh	HP1b binding inh	Six1-Eya2 inh	JMJD2A Tudor inh
CC(C)CCN(C(=O)C1CSC2(C)CCC(=O)N12)c1c(N)n(Cc2ccccc2)c(=O)[nH]c1=O (stereo unspecified)	28.2µM*	?	-0.3	5.4%	6.4	-18.6%
CCn1nc(NS(=O)(=O)c2ccc([N+](=O)[O-])cc2)c2cc3ccccc3nc21	44.7µM*	?	-23.6	32.0%	-12.9	-31.3%
Cc1cc(C(=O)CSc2n[nH]c(N)n2)c(C)n1-c1cccc(F)c1	?	50.1µM*	4.6	-18.9%	-12.0	?
Cc1ccc(CC(=O)NCC(O)c2ccccc2)cc1 (stereo unspecified)	21.4%	4.7%	?	14.4%	14.9	-5.7%
CCN1CCN(c2ccc(S(=O)(=O)N3CCCCC3)cc2NC(=O)Cc2ccc(Cl)c(Cl)c2)CC1	39.8µM*	?	-12.0	-9.3%	-14.1	?
N/C(=N/OS(=O)(=O)c1ccc([N+](=O)[O-])cc1)c1ccncc1	10µM*	-5.0%	nt	5.8%	1.5	-6.9%
O=C(Nc1ccccc1N1CCCCC1)c1cc(S(=O)(=O)N2CCOCC2)ccc1F	-3.8%	9.5%	-18.1	7.8%	-4.4	-17.8%
Cc1ccc(S(=O)(=O)N(C)c2ccc(C(=O)NCc3ccccn3)cc2)cc1	-2.3%	-6.7%	11.7	47.4%	7.2	-10.3%
CC1=NN(c2ccccc2)C(=O)/C1=C\c1cn(-c2ccccc2)nc1C	?	nt	0.0	8.91µM*	15.0	?
CCn1c(Cn2nnc(-c3ccccc3)n2)nnc1SCC(=O)Nc1ccc(N(C)C)cc1	12.6µM*	-4.8%	12.6	22.8%	-3.5	-26.5%
CCOc1ccc(NC(=O)C2CSC(c3ccncc3)=N2)cc1 (stereo unspecified)	50.1µM*	-5.1%	-10.2	27.0%	-13.0	-7.5%
O=c1cc(-c2ccc(O)c(O)c2)oc2cc(O)c(C3OC(CO)C(O)C(O)C3O)c(O)c12 (stereo unspecified)	-2.6%[12.7 µM]	?	-2.7	4.4%	?	25.1µM*
Nc1ccc(S(=O)(=O)NCc2ccccn2)cc1	11.2%[2.33 µM]	-1.3%	7.1	69.1%	7.5	-5.3%
COCCn1nnnc1C(c1cccs1)N1CCN2CCCC2C1 (stereo unspecified)	9.9%	-2.6%	-5.0	-19.9%	5.1	?
Cc1ccc(C(=O)C(OC(=O)CNC(=O)COc2ccccc2C)c2ccccc2)cc1 (stereo unspecified)	nt	nt	nt	13.8%[57 µM]	nt	-12.3%[57.1 µM]
O=[N+]([O-])c1ccc(C[n+]2cccc(O)c2)cc1	-7.7%[2.33 µM]	1.7%	5.5	31.2%	9.9	-3.5%
O=C(Nc1ccc(N2CCN(C(=O)c3ccccc3)CC2)c(Cl)c1)c1ccc(Br)o1	44.7µM*	-34.8%	41.4	32.6%	-5.5	-25.0%
COCCNC(=O)c1ccc(C)c(S(=O)(=O)Nc2ccc(C)cc2)c1	79.4µM*	7.8%	3.0	23.9%	1.5	-4.0%
COc1cccc(-c2nc3c(c(SCC(=O)N4CCOCC4)n2)Cc2c(CO)cnc(C)c2O3)c1	14.1µM*	?	-15.3	18.7%	-19.7	?
COc1ccc(CCNc2ccc(S(=O)(=O)N3CCCC3)cc2[N+](=O)[O-])cc1	?	?	-28.7	?	?	?
CN1CCN(CC(=O)Nc2nnc(-c3cccs3)s2)CC1	?	-4.0%	1.1	4.2%	8.2	11.2µM*
COc1ccc(NC(=O)CN2CCN(CC(=O)Nc3ccccc3OC)CC2)c(OC)c1	?	0.3%	-0.9	36.8%	-2.2	-6.4%
